# Measured values as given in PubChem BioAssay (EPA / NIEHS).
# Values joined by “and” are separate entries in the source; they are usually repeats but may differ in a detail not shown here. Equal values may be shown once. Active and inactive are the calls of the source. The calls were made as follows: active = hit-call score of the fitted dose curve at least 0.9, where 1 is the maximum; inactive = score below 0.9.
# Read-out: Interleukin-1 alpha (IL1a), IL1A (gene 3552)
# Assay: BSK_KF3CT_IL1a: BioMAP Diversity Plus: KF3CT Assay for Interleukin-1 alpha (IL1a) Biomarker Activity (AID 2283070)
# Conditions: primary human keratinocytes with fibroblasts; actives raise or lower the signal
# How it was run: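 Primary human keratinocyte plus foreskin fibroblast co-culture, dosed and measured at 24 h in 96-well plates. IL-1a level quantified by ELISA; bidirectional fit relative to DMSO.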
SMILES,outcome,AC50
O=S(=O)(OCC(F)(F)F)C(F)(F)C(F)(F)C(F)(F)C(F)(F)F,inactive,
C=CC(=O)OCC(F)(F)C(F)(F)C(F)(F)C(F)(F)C(F)(F)C(F)(F)C(F)(F)C(F)F,inactive,
NS(=O)(=O)C(F)(F)C(F)(F)C(F)(F)C(F)(F)C(F)(F)C(F)(F)F,inactive,
CC(C)CCCC(C)CCO (stereo unspecified),,34.4 µM (active)
CCN(CC)c1ccc(C=O)cc1,inactive,
O=C=Nc1cccc2c(N=C=O)cccc12,inactive,
C=CC(=O)OCCC(F)(F)C(F)(F)C(F)(F)C(F)(F)F,inactive,
OCCCCC(F)(F)C(F)(F)C(F)(F)C(F)(F)F,inactive,
O=C(O)CCC(F)(F)C(F)(F)C(F)(F)C(F)(F)C(F)(F)C(F)(F)C(F)(F)F,inactive,
CCN(CC)c1ccc(N=Nc2ccccc2)cc1,inactive,
O=S(=O)(Cl)C(F)(F)C(F)(F)C(F)(F)C(F)(F)C(F)(F)C(F)(F)C(F)(F)C(F)(F)F,inactive,
O=C(Cl)C(F)(F)C(F)(F)C(F)(F)C(F)(F)C(F)(F)C(F)(F)F,inactive,
Cc1cc(O)c(C(C)(C)C)cc1C(C)(C)C,,4.04 µM (active)
FC(F)(F)C(F)(F)C(F)(F)CC1CO1 (stereo unspecified),inactive,
O=C(O)C(F)(F)C(F)(F)C(F)(F)C(=O)O,inactive,
Cc1cnccn1,inactive,
CN(C(=O)C(F)(F)C(F)(F)C(F)(F)F)[Si](C)(C)C,inactive,

SMILES,outcome,AC50
Brc1nc2ccccc2s1,inactive,
CCN(CC)c1ccc2c(c1)Oc1cc(N(CC)CC)ccc1C21OC(=O)c2ccccc21,inactive,
NC(O)(C(F)(F)F)C(F)(F)F,inactive,
O=C(O)C(F)(F)OC(F)(F)C(F)(F)OC(F)(F)C(F)(F)OC(F)(F)F,inactive,
O=C(O)C(F)(F)C(F)(F)C(F)(F)C(F)(F)C(F)(F)C(F)(F)C(F)F,inactive,
NC(=O)C(F)(F)C(F)(F)C(F)(F)C(F)F,inactive,
OC(O)C(F)(F)C(F)(F)F,inactive,
COC(F)(C(F)F)C(F)(F)F (stereo unspecified),inactive,
Cc1ccc(O)c(-n2nc3ccccc3n2)c1,inactive,
CCN=C1C=CC(=C(c2ccc(N(CC)CC)cc2)c2ccc(N(CC)CC)cc2)c2ccccc21,,2.69 µM (active) and 2.13 µM (active)
NC(=O)C(F)(F)C(F)(F)C(F)(F)C(F)(F)C(F)(F)C(F)(F)C(F)(F)F,inactive,
FC(F)(F)C(F)(F)C(F)(F)C(F)(F)C(F)(F)C(F)(F)C(F)(F)CCI,inactive,
Cc1ccc(S(=O)(=O)C(I)I)cc1,,2.47 µM (active)
OCCCC(F)(F)C(F)(F)C(F)(F)C(F)(F)C(F)(F)C(F)(F)C(F)(F)C(F)(F)F,,11 µM (active) and 8.25 µM (active)
NC(=O)C(F)(F)C(F)(F)C(F)(F)C(F)(F)C(N)=O,inactive,
O=C(O)CCC(F)(F)C(F)(F)C(F)(F)F,inactive,

# Read-out: TIMP metallopeptidase inhibitor 2 (TIMP2), TIMP2 (gene 7077)
# Assay: BSK_KF3CT_TIMP2: BioMAP Diversity Plus: KF3CT Assay for TIMP metallopeptidase inhibitor 2 (TIMP2) Biomarker Activity (AID 2283071)
# Conditions: primary human keratinocytes with fibroblasts; actives raise or lower the signal
# How it was run: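 Cells: human keratinocytes co-cultured with foreskin fibroblasts. Treat with chemical, 24 h. Measure TIMP-2 by ELISA; fit curves bidirectionally vs DMSO baseline.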
SMILES,outcome,AC50
O=S(=O)(OCC(F)(F)F)C(F)(F)C(F)(F)C(F)(F)C(F)(F)F,inactive,
C=CC(=O)OCC(F)(F)C(F)(F)C(F)(F)C(F)(F)C(F)(F)C(F)(F)C(F)(F)C(F)F,inactive,
NS(=O)(=O)C(F)(F)C(F)(F)C(F)(F)C(F)(F)C(F)(F)C(F)(F)F,inactive,
CC(C)CCCC(C)CCO (stereo unspecified),,30.5 µM (active)
CCN(CC)c1ccc(C=O)cc1,inactive,
O=C=Nc1cccc2c(N=C=O)cccc12,inactive,
C=CC(=O)OCCC(F)(F)C(F)(F)C(F)(F)C(F)(F)F,inactive,
OCCCCC(F)(F)C(F)(F)C(F)(F)C(F)(F)F,inactive,
O=C(O)CCC(F)(F)C(F)(F)C(F)(F)C(F)(F)C(F)(F)C(F)(F)C(F)(F)F,inactive,
CCN(CC)c1ccc(N=Nc2ccccc2)cc1,inactive,
O=S(=O)(Cl)C(F)(F)C(F)(F)C(F)(F)C(F)(F)C(F)(F)C(F)(F)C(F)(F)C(F)(F)F,inactive,
O=C(Cl)C(F)(F)C(F)(F)C(F)(F)C(F)(F)C(F)(F)C(F)(F)F,inactive,
Cc1cc(O)c(C(C)(C)C)cc1C(C)(C)C,,2.05 µM (active)
FC(F)(F)C(F)(F)C(F)(F)CC1CO1 (stereo unspecified),inactive,
O=C(O)C(F)(F)C(F)(F)C(F)(F)C(=O)O,inactive,
Cc1cnccn1,inactive,
CN(C(=O)C(F)(F)C(F)(F)C(F)(F)F)[Si](C)(C)C,inactive,

SMILES,outcome,AC50
Brc1nc2ccccc2s1,inactive,
CCN(CC)c1ccc2c(c1)Oc1cc(N(CC)CC)ccc1C21OC(=O)c2ccccc21,inactive,
NC(O)(C(F)(F)F)C(F)(F)F,inactive,
O=C(O)C(F)(F)OC(F)(F)C(F)(F)OC(F)(F)C(F)(F)OC(F)(F)F,inactive,
O=C(O)C(F)(F)C(F)(F)C(F)(F)C(F)(F)C(F)(F)C(F)(F)C(F)F,inactive,
NC(=O)C(F)(F)C(F)(F)C(F)(F)C(F)F,inactive,
OC(O)C(F)(F)C(F)(F)F,inactive,
COC(F)(C(F)F)C(F)(F)F (stereo unspecified),inactive,
Cc1ccc(O)c(-n2nc3ccccc3n2)c1,inactive,
CCN=C1C=CC(=C(c2ccc(N(CC)CC)cc2)c2ccc(N(CC)CC)cc2)c2ccccc21,,1.87 µM (active) and 1.66 µM (active)
NC(=O)C(F)(F)C(F)(F)C(F)(F)C(F)(F)C(F)(F)C(F)(F)C(F)(F)F,inactive,
FC(F)(F)C(F)(F)C(F)(F)C(F)(F)C(F)(F)C(F)(F)C(F)(F)CCI,inactive,
Cc1ccc(S(=O)(=O)C(I)I)cc1,,2.35 µM (active)
OCCCC(F)(F)C(F)(F)C(F)(F)C(F)(F)C(F)(F)C(F)(F)C(F)(F)C(F)(F)F,,14.5 µM (active) and 8.21 µM (active)
NC(=O)C(F)(F)C(F)(F)C(F)(F)C(F)(F)C(N)=O,inactive,
O=C(O)CCC(F)(F)C(F)(F)C(F)(F)F,inactive,
